From PubChem BioAssay
Many of the other results were omitted from the sample, so hits are more common in it than they were.
Dicer processing: human Dicer pre-microRNA cleavage inhibition. Q9UPY3. cat-ELCCA pre-miR-21 Dicer processing, chemiluminescence; stronger effect = higher value. z-score at 25 µM. 47,000 compounds, 6% hits. AID 1347074; in the data active = z-score above about 3, passing the limit was not always enough;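 also: plate controls were vehicle for no effect and no enzyme for full effect; higher signal means more uncleaved substrate so more Dicer inhibition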
Active calls of the source: *; ! = a repeat was not active.

SMILES | Dicer processing
Cc1ccccc1NC1=NCC(C)(C)S1 | -0.96
CN(C)C(=O)Oc1nnc(SCC(=O)c2ccc3c(c2)OCCO3)n1C1CC1 | 0.89
Cc1ccc(NC2=NCC(C)S2)cc1 (stereo not given) | -0.66
CNc1ccc(Br)cc1C(=O)c1ccccc1Cl | -1.3
O=C(NC1CCCCC1)Oc1cc2oc(=O)sc2cc1Cl | 4.1*
COc1ccc(O)c(CN2CCN(Cc3ccc(Br)cc3)CC2)c1 | 5.1*
O=c1c2ccccc2nc(-c2cccs2)n1-c1ccc(Br)cc1 | -0.56
Cc1ccccc1-n1c(/C=C/c2ccc([N+](=O)[O-])o2)nc2ccccc2c1=O | 5.5*
O=c1c2ccccc2nc(/C=C/c2ccc([N+](=O)[O-])o2)n1-c1ccccc1Cl | -0.34
C=CCN1CC[C@]23CCCCC2[C@H]1Cc1ccc(O)cc13 (stereo not given in full) | 0.1
Nc1ccc(CCN2CCN(c3cccc(C(F)(F)F)c3)CC2)cc1 | 0.17
c1ccc(-c2ccc(C3NN=C4C5CCN(CC5)C43)cc2)cc1 (stereo not given) | -1.3
OC(c1ccccc1)(c1ccccc1)C1CCNCC1 | 0.78
Cc1ccc(NC(=O)c2cc(-c3ccccc3)n(CCCN3CCOCC3)c2C)cc1 | 0.97
O=[N+]([O-])c1cc(O)c(O)c([N+](=O)[O-])c1 | -2.1
CCCC1CN2CCC3=C(CCC3)C2(C)C1 (stereo not given) | 0.36
C[C@]12CCC3C(CCC45CC(=O)CCC34C5)C1CCC2=O (stereo not given in full) | -1.9
NN=C(N)N | 2
O=S(=O)(c1ccc(O)cc1)c1ccc(O)cc1 | 3.5*
CCOC(=O)C1=C(N)Oc2c(c(=O)oc3ccccc23)C1c1ccccc1 (stereo not given) | 6.5
Clc1cccc(CNCCc2ccc3c(c2)OCO3)c1 | 0.41
CN1C(=O)C(=Cc2ccccc2)C(=O)N(C)C1=O | -1.9
COc1ccc(OC(=O)N(C)C)c(CN(C)C)c1 | 1.1
NC(=NCCCC(NC(=O)OCc1ccccc1)C(=O)O)N[N+](=O)[O-] (stereo not given) | -0.26
CC(C)(C)NC(=O)[C@@H]1C[C@@H]2CCCC[C@@H]2CN1 | -1.1
SMILES | Dicer processing
Oc1ccc(C2(c3ccc(O)cc3)CCCCC2)cc1 | 3.1*
Cc1ccc(-n2c(/C=C/c3ccc([N+](=O)[O-])o3)nc3ccccc3c2=O)cc1 | 3*
c1ccc(CCNCc2ccc3c(c2)OCO3)cc1 | -0.43
CC1(C)CN=C(Nc2ccccc2)S1 | 3*
CCc1ccc(CNCCc2c[nH]c3ccccc23)cc1 | -0.52
CN1CCc2cc(O)cc3c2[C@H]1Cc1ccc(O)c(O)c1-3 | -0.43
COc1ccc(C2NN=C3C4CCN(CC4)C32)cc1Br (stereo not given) | 2
CCOC(=O)C1=C(N)OC(c2ccccc2)=C(C(=O)OCC)C12C(=O)Nc1ccccc12 (stereo not given) | -0.71
C[C@H]1C2Cc3ccc(O)cc3C1(C)CCN2CC1CC1 (stereo not given in full) | 0.02
Oc1ccc(Br)cc1CN1CCN(Cc2cccc(F)c2)CC1 | 7*
COc1cccc(Oc2c(C)oc3cc(OC(=O)N(C)C)ccc3c2=O)c1 | -0.47
CN(C)C(=O)Oc1ccc(Br)cc1C(=O)Nc1ccc(F)cc1 | 4.4*
O=C1OC2(c3cc(Br)c(O)cc3Oc3c2cc(Br)c(O)[c]3[Hg])c2ccccc21 (stereo not given) | 0.04
CCC(=O)N1N=C2C3CCN(CC3)C2C1c1ccc(N(C)C)cc1 (stereo not given) | -0.07
Cc1ccc2[nH]c(=S)n(-c3ccccc3F)c(=O)c2c1 | 5.3*
NC(=O)c1ccc(OCC(O)CN2CC=C(c3ccc(F)cc3)CC2)cc1 (stereo not given) | 0.22
CSc1ccc(/C=C(\C)[N+](=O)[O-])cc1 | 2.3
COc1cccc(-n2c(/C=C/c3c[nH]c4ccccc34)nc3ccccc3c2=O)c1 | 3.4*
OCCC#CCN1CCCCC1c1cccnc1 (stereo not given) | 0.46
CN1[C@@H]2CC[C@H]1CC(OC(=O)C1C=Nc3ccccc31)C2 (stereo not given in full) | 4
Clc1cccc(CN2CCN(Cc3cccc(Br)c3)CC2)c1 | 1.3
CCc1ccc(CN2CCN(Cc3cc(Br)ccc3O)CC2)cc1 | 0.95
CCC(C)N1CCN(Cc2ccc(Cl)cc2)CC1 (stereo not given) | 2.7
CCCN1CCC[C@H](c2cccc(O)c2)C1 | -0.18
CC1(C)CN=C(NCc2ccccn2)S1 | 4*
SMILES | Dicer processing
COc1cccc(-n2c(/C=C/c3ccco3)nc3ccccc3c2=O)c1 | 0.91
COCc1cc(OC(=O)N(C)C)nc(-c2cccc(C)c2)n1 | 0.37
C[C@@H](N)[C@@H](O)c1ccccc1 | 45
COC(=O)[C@@H](N)CCCN=C(N)N[N+](=O)[O-] | -0.13
CC(=O)OC1CCC2C3CC[C@H]4C[C@@H]5C[C@@H]5[C@H](O)C4(C)C3CCC12C (stereo not given in full) | -1.4
NC(=O)COc1c(F)cc(SCCNS(=O)(=O)c2ccccc2)cc1F | -1.1
COc1ccc2c(c[n+](C)c3c4cc5c(cc4ccc23)OCO5)c1OC | 0.33
CCCN1CCc2cc(O)cc3c2[C@H]1Cc1ccc(O)c(O)c1-3 | 4.5*
NCCc1c[nH]c2ccc(Cl)cc12 | -1.1
CCCC(C)C1(CC)C(=O)NC(=O)NC1=O (stereo not given) | 3.7*
CN1CC[C@]2(Cl)CCCC[C@@H]2C1 | 1
O=[N+]([O-])c1cccnc1N1CCN(CCO)CC1 | -0.21
CC1CC(O)(c2ccccc2)C(C)CN1C (stereo not given) | 3.6*
O=C1CN=C(c2ccccc2)c2oc3ccccc3c2N1 | -1.2
c1cc2c(cc1CCNCc1ccc3c(c1)OCO3)OCO2 | 2.5
CC[N+](CC)(CC)CC | -1.2
O=C1CN=C(c2ccc(Cl)cc2)c2oc3ccccc3c2N1 | 0.52
COc1ccccc1-n1c(/C=C/c2ccc([N+](=O)[O-])o2)nc2ccccc2c1=O | 0.28
Clc1cnc(Oc2ccc(Oc3ncc(Cl)cc3Cl)cc2)c(Cl)c1 | -0.37
CC(C)C1(C)N=C(c2ncccc2C(=O)O)NC1=O (stereo not given) | 3.2*
O=C(NCc1cccnc1)NC1CCCCC1 | 1.6
CCc1c(C(=O)OC)c2cc(O)ccc2n1Cc1ccccc1 | -0.36
C=C(C)[C@@H]1C2C(=O)O[C@H]1[C@H]1OC(=O)[C@@]34OC3C[C@]2(O)[C@@]14C (stereo not given in full) | 2.5
O=C1CN=C(c2ccccc2)c2ccccc2N1 | -0.41
CC12CCC3C4CCC(=O)C=C4CCC3C1CCC2O (stereo not given) | -1.7
SMILES | Dicer processing
Cc1ccc(NC2=NCCS2)cc1Cl | -1.1
c1coc(CNCCc2ccc3c(c2)OCO3)c1 | 7.7*
Clc1cc(Cl)cc(NC2=NCCS2)c1 | 3.7*!
CC1(C)CN=C(Nc2cccc(C(F)(F)F)c2)S1 | -1.1
COc1ccc(O)c(C(C)(C)C)c1 | 3.8*
O=C1CC(=O)N(c2ccccc2F)C(=O)N1 | -2.5
O=C1CSC(c2ccc(Br)cc2)c2c(n(C3CCCCC3)[nH]c2=O)N1 (stereo not given) | -0.56
C=CCN1C[C@@H](C)N([C@H](c2ccc(C(=O)N(CC)CC)cc2)c2cccc(OC)c2)C[C@@H]1C | 0.8
COc1ccc(CN2CCN(Cc3ccc(Br)cc3)CC2)cc1 | -0.08
CNCCc1ccc(O)c(O)c1 | 0.35
C=CCC1(CC(C)C)C(=O)NC(=O)NC1=O | 0.12
Cc1ccc(-n2c(=S)[nH]c3ccccc3c2=O)cc1 | 1.4
Cc1ccc(NC2=NCCS2)cc1C | 2.2
